Inconclusive results are not listed. Calls of active or inactive are those of the source. Calls follow the shape of the dose curve; as a rule, active = well fitted inhibition curve with a large enough effect; inconclusive = small, poorly fitted or top-dose-only effect; inactive = flat fitted curve, though single readings scatter.
Assay: Drug repurposing screens with cells derived from glioblastoma tumor samples (AID 1345199); also: nearly all actives have a fitted effect of over 40% in size
Details: GBM patient neurospheres viability, ATP luminescence, 48 h
Description: CD133+ cells were isolated from GBM patient biopsies and cultured as neurospheres. Neurospheres from four patients were used to screen the NCATS pharmaceutical collection (NPC) library of approved drugs and bioactive compounds. […] The neurospheres were incubated with drugs for 48 hours in 1536-well format, then assayed with an ATP content cell viability assay. […] These hits were cherry picked to confirm activity in the four original GBM lines screened plus three other slower growing GMB lines (unable to yield enough cells for a full primary screen). Variable activities of the confirmed primary hits in the different GBM patient lines were observed. The patient line 206 responded to the greatest number of compounds and line 923 responded to the least amount of active compounds.

[1] = at 21.2 µM (top of the series), tumour line B
[2] = at 45.9 µM (top of the series), tumour line B
[3] = at 45.9 µM (top of the series), tumour line D
[4] = at 46 µM (top of the series), tumour line A
[5] = at 46.1 µM (top of the series), tumour line C
% is scaled to controls: 0 for no effect and ±100 for the full control effect; potency is read from the fitted curve at half-maximal effect.

CCNC1(c2cccs2)CCCCC1=O (stereo not given)
inactive: activity, negative = cell killing (at 20 µM (top of the series), tumour line C) -10.7% | activity, negative = cell killing [1] 2.65% | activity, negative = cell killing (at 21.2 µM (top of the series), tumour line D) -6.43%

CN1[C@@H]2CC[C@H]1CC(OC1c3ccccc3CCc3ccccc31)C2 (stereo not given in full)
inactive: activity, negative = cell killing [1] -28.8%
active: Potency (tumour line A) 5.62 µM

C[C@]12CC[C@H](OS(=O)(=O)O)CC1=CC[C@@H]1[C@@H]2CC[C@]2(C)C(=O)CC[C@@H]12
inactive: activity, negative = cell killing [2] 3.89% | activity, negative = cell killing [3] -2.35% | activity, negative = cell killing [4] -29.4% | activity, negative = cell killing [5] -15.3%

O=C1CN(O)C(c2ccccc2)=c2cc(Cl)ccc2=N1
inactive: activity, negative = cell killing [2] -13.2% | activity, negative = cell killing [3] -10.4% | activity, negative = cell killing [5] -13.2%

[S]=[Sb](=[S])[S][Sb](=[S])=[S]
inactive: activity, negative = cell killing [2] -4.98% | activity, negative = cell killing [3] -5.67% | activity, negative = cell killing [4] -28.3% | activity, negative = cell killing [5] -1.84%

CCCCCCCCOC(=O)c1ccccc1C(=O)OCCCCCCCC
inactive: activity, negative = cell killing [2] -18% | activity, negative = cell killing [3] 6.99% | activity, negative = cell killing [5] -8.6%

O=P(O)(O)C(Cl)(Cl)P(=O)(O)O
inactive: activity, negative = cell killing [2] 1.35% | activity, negative = cell killing [3] -11.3% | activity, negative = cell killing [5] -5.59%

C[C@@H](CO)NC(=O)[C@@H]1C=C2c3cccc4[nH]cc(c34)C[C@H]2N(C)C1
inactive: activity, negative = cell killing [2] -4.28% | activity, negative = cell killing [3] -4.71% | activity, negative = cell killing [4] -21.2% | activity, negative = cell killing [5] 15.8%

C[C@H]1CC[C@]2(NC1)O[C@H]1C[C@H]3[C@@H]4CC[C@H]5C[C@@H](O)CC[C@]5(C)[C@H]4CC[C@]3(C)[C@H]1[C@@H]2C
inactive: activity, negative = cell killing [2] -14.5% | activity, negative = cell killing [3] -28.2% | activity, negative = cell killing [5] -9.91%
active: Potency (tumour line A) 8.91 µM

COc1ccc2c3c1O[C@H]1C(=O)CC[C@H]4[C@@H](C2)N(C)CC[C@]314
inactive: activity, negative = cell killing [2] -6.83% | activity, negative = cell killing [3] -23.5% | activity, negative = cell killing [4] -21.5% | activity, negative = cell killing [5] -7.26%

COc1ccc2c3c1O[C@H]1[C@@H](O)C=C[C@H]4[C@@H](C2)NCC[C@@]341
inactive: activity, negative = cell killing [2] -18.4% | activity, negative = cell killing [3] -17.8% | activity, negative = cell killing [5] -25.3% | activity, negative = cell killing (at 99.2 µM (top of the series), tumour line C) 6.81% | activity, negative = cell killing (at 108 µM (top of the series), tumour line B) -9.55% | activity, negative = cell killing (at 108 µM (top of the series), tumour line D) -1.54%

Reference: PubChem BioAssay (NCATS)
